Assay [1] is described as follows: NCI Yeast Anticancer Drug Screen. Data for the rad50 strain (AID 155).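 Further: 0% = growth of vehicle-only cultures of the same strain.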 The settings on record: S. cerevisiae rad50 strain growth inhibition, stronger effect = higher value. An outline of the steps: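 A DNA repair-deficient yeast mutant serves as the test organism; compound-induced growth inhibition is calculated against vehicle-treated cells.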
The nature of assay [2]: NCI Yeast Anticancer Drug Screen. Data for the mec2-1 strain (AID 157). The settings on record: S. cerevisiae mec2-1 strain, stronger effect = higher value. An outline of the steps:
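Using mec2-1 yeast: add compound, measure growth, express inhibition versus vehicle-treated cultures.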

Assay [3] in a line: NCI Yeast Anticancer Drug Screen. Data for the sgs1 mgt1 strain (AID 161).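 Further: 0% = growth of cultures given vehicle only.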 The settings on record: S. cerevisiae sgs1 mgt1 strain, stronger effect = higher value. A digest of the protocol:
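Growth of a repair-deficient yeast mutant was monitored after compound treatment and expressed as inhibition relative to vehicle-treated cultures.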

Assay [4] is described as follows: NCI Yeast Anticancer Drug Screen. Data for the cln2 rad14 strain (AID 165).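 Further: 0% = growth equal to vehicle treated cultures.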 The settings on record: S. cerevisiae cln2 rad14 strain, stronger effect = higher value. An outline of the steps: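 Yeast strain cln2 rad14, bearing defects in cell cycle control and DNA repair, serves as the test system; values reflect growth inhibition compared with vehicle.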
The nature of assay [5]: NCI Yeast Anticancer Drug Screen. Data for the bub3 strain (AID 167). The settings on record: S. cerevisiae bub3 mutant strain, stronger effect = higher value. A digest of the protocol: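 Inhibition values come from growth of compound-treated mutant yeast normalised to vehicle-treated controls.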
A short description of assay [6]: NCI Yeast Anticancer Drug Screen. Data for the mlh1 rad18 strain (AID 175). The settings on record: S. cerevisiae mlh1 rad18 strain growth inhibition, stronger effect = higher value. An outline of the steps:
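Steps: expose repair-defective yeast to compound; measure growth; express inhibition against vehicle-treated controls.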

Setting [7] is: at 5.0 µM (retest, dose inferred, filed as 0.5).
Where [8] appears, read: at 50.0 µM (retest, dose inferred, filed as 5.0).

The record followed here is PubChem BioAssay (NCI).

This is part of a sample that, as a whole, favours compounds with a hit. Of some 79,000 tested, about 15% had one in any assay. A number with no mark means an inactive call. Calls of active or inactive are those of the source. No stated cut-off is given here; in the data, active means growth inhibition above about 70%; inactive means the rest.

As to `O=C(Cl)c1ccccn1`, the growth inhibition in assay [1] (setting [7]) was 6%; in assay [1] (setting [8]), 98% (active); in assay [1] (at 50.0 µM), 99.5% (active); in assay [2] (setting [7]), 7%; in assay [2] (setting [8]), 99% (active); in assay [2] (at 50.0 µM), 99.5% (active). For the same compound, the growth inhibition in assay [3] (setting [7]) was 7%; in assay [3] (setting [8]) it was 99% (active); in assay [3] (at 50.0 µM), 77.8% (active); in assay [4] (setting [7]), 6%; in assay [4] (setting [8]), 99% (active); in assay [4] (at 50.0 µM), 99.3% (active). For the same compound, the growth inhibition in assay [5] (setting [7]) was 4%; in assay [5] (setting [8]) it was 99% (active); in assay [5] (at 50.0 µM) it was 99.3% (active); in assay [6] (setting [7]), 1%; in assay [6] (setting [8]), 99% (active); in assay [6] (at 50.0 µM), 99.5% (active).
`CC1(O)CC([CH2][Hg][I])OC([CH2][Hg][I])C1` (configuration not stated): the growth inhibition in assay [1] (setting [7]) was 99% (active); in assay [1] (setting [8]), 99% (active); in assay [1] (at 50.0 µM), 96.3% (active); in assay [2] (setting [7]) it was 99% (active); in assay [2] (setting [8]) it was 99% (active); in assay [2] (at 50.0 µM), 98.3% (active). For the same compound, the growth inhibition in assay [3] (setting [7]) is 100% (active); in assay [3] (setting [8]), 99% (active); in assay [3] (at 50.0 µM), 96% (active); in assay [4] (setting [7]), 99% (active); in assay [4] (setting [8]), 98% (active); in assay [4] (at 50.0 µM), 98% (active). For the same compound, the growth inhibition in assay [5] (setting [7]) was 99% (active); in assay [5] (setting [8]) it was 98% (active); in assay [5] (at 50.0 µM) it was 98.6% (active); in assay [6] (setting [7]), 99% (active); in assay [6] (setting [8]), 99% (active); in assay [6] (at 50.0 µM), 91.6% (active).
For `CC(Cc1ccccc1)N(C)Cc1ccc(-c2ccc(Cl)cc2)o1` (configuration not stated), the growth inhibition in assay [1] (setting [7]) was 56%; in assay [1] (setting [8]), 100% (active); in assay [1] (at 50.0 µM) it was 99% (active); in assay [2] (setting [7]), 11%; in assay [2] (setting [8]), 100% (active); in assay [2] (at 50.0 µM) it was 99.7% (active). The growth inhibition in assay [3] (setting [7]) is 49%; in assay [3] (setting [8]), 100% (active); in assay [3] (at 50.0 µM), 33.9%; in assay [4] (setting [7]), 38%; in assay [4] (setting [8]), 100% (active); in assay [4] (at 50.0 µM) it was 99.3% (active). Further, the growth inhibition in assay [5] (setting [7]) is 42%; in assay [5] (setting [8]), 100% (active); in assay [5] (at 50.0 µM), 99.2% (active); in assay [6] (setting [7]), 41%; in assay [6] (setting [8]), 100% (active); in assay [6] (at 50.0 µM), 99.5% (active).
For the compound `CC(=O)OC1CCC2(C)C3=C(CCC2C1(C)C)C1(C)CCC(C(C)CCC2NC2(C)C)C1(C)CC3` (configuration not stated), the growth inhibition in assay [1] (setting [7]) is -22%; in assay [1] (setting [8]), 86% (active); in assay [1] (at 50.0 µM) it was 22.6%; in assay [2] (setting [7]) it was 3%; in assay [2] (setting [8]), 66%; in assay [2] (at 50.0 µM), 2.5%. Further, the growth inhibition in assay [3] (setting [7]) is 23%; in assay [3] (setting [8]), 98% (active); in assay [3] (at 50.0 µM), 95.8% (active); in assay [4] (setting [7]), 2%; in assay [4] (setting [8]) it was 23%; in assay [4] (at 50.0 µM), -29.1%. The growth inhibition in assay [5] (setting [7]) was -1%; in assay [5] (setting [8]), 79% (active); in assay [5] (at 50.0 µM), 10.8%; in assay [6] (setting [7]) it was 6%; in assay [6] (setting [8]), 84% (active); in assay [6] (at 50.0 µM), 11.2%.
Regarding `COc1ccc(NP(=S)(Nc2ccc(OC)cc2)c2ccccc2)cc1`, the growth inhibition in assay [1] (setting [7]) is 2%; in assay [1] (setting [8]), 54%; in assay [1] (at 50.0 µM), 55%; in assay [2] (setting [7]), -2%; in assay [2] (setting [8]), 57%; in assay [2] (at 50.0 µM) it was 58.1%. In addition, the growth inhibition is 6% in assay [3] (setting [7]); 65% in assay [3] (setting [8]); 49.6% in assay [3] (at 50.0 µM); 3% in assay [4] (setting [7]); 51% in assay [4] (setting [8]); 68.2% in assay [4] (at 50.0 µM). The growth inhibition in assay [5] (setting [7]) is -1%; in assay [5] (setting [8]), 78% (active); in assay [5] (at 50.0 µM), 67.6%; in assay [6] (setting [7]) it was 5%; in assay [6] (setting [8]), 58%; in assay [6] (at 50.0 µM), 28.9%.
Turning to `O=[N+]([O-])c1ccc(O)c(CCl)c1`, the growth inhibition was 6% in assay [1] (setting [7]); 41% in assay [1] (setting [8]); 16.5% in assay [1] (at 50.0 µM); -1% in assay [2] (setting [7]); 22% in assay [2] (setting [8]); 1.6% in assay [2] (at 50.0 µM). Moreover, the growth inhibition is 0% in assay [3] (setting [7]); 36% in assay [3] (setting [8]); 20.9% in assay [3] (at 50.0 µM); 0% in assay [4] (setting [7]); 5% in assay [4] (setting [8]); -4.15% in assay [4] (at 50.0 µM). The growth inhibition was 3% in assay [5] (setting [7]); 18% in assay [5] (setting [8]); 8.65% in assay [5] (at 50.0 µM); 4% in assay [6] (setting [7]); 59% in assay [6] (setting [8]); 76.2% (active) in assay [6] (at 50.0 µM).
As for `C1CC[N-]CC1.C1CC[N-]CC1.N#CO.[Ag]`, the growth inhibition was 99% (active) in assay [1] (setting [7]); 99% (active) in assay [1] (setting [8]); 99.2% (active) in assay [1] (at 50.0 µM); 100% (active) in assay [2] (setting [7]); 99% (active) in assay [2] (setting [8]); 99.5% (active) in assay [2] (at 50.0 µM). Also, the growth inhibition in assay [3] (setting [7]) was 100% (active); in assay [3] (setting [8]), 99% (active); in assay [3] (at 50.0 µM) it was 99.4% (active); in assay [4] (setting [7]) it was 99% (active); in assay [4] (setting [8]), 99% (active); in assay [4] (at 50.0 µM), 99% (active). The growth inhibition in assay [5] (setting [7]) is 99% (active); in assay [5] (setting [8]), 99% (active); in assay [5] (at 50.0 µM), 99.6% (active); in assay [6] (setting [7]), 99% (active); in assay [6] (setting [8]), 99% (active); in assay [6] (at 50.0 µM), 99.3% (active).
In the case of `Oc1cccc[c]1[Hg][Cl]`, the growth inhibition in assay [1] (setting [7]) was 99% (active); in assay [1] (setting [8]), 99% (active); in assay [1] (at 50.0 µM), 99.5% (active); in assay [2] (setting [7]), 99% (active); in assay [2] (setting [8]), 100% (active); in assay [2] (at 50.0 µM), 99.7% (active). The growth inhibition is 99% (active) in assay [3] (setting [7]); 99% (active) in assay [3] (setting [8]); 99.5% (active) in assay [3] (at 50.0 µM); 100% (active) in assay [4] (setting [7]); 99% (active) in assay [4] (setting [8]); 98.6% (active) in assay [4] (at 50.0 µM). For the same compound, the growth inhibition was 99% (active) in assay [5] (setting [7]); 99% (active) in assay [5] (setting [8]); 99.5% (active) in assay [5] (at 50.0 µM); 99% (active) in assay [6] (setting [7]); 99% (active) in assay [6] (setting [8]); 99.5% (active) in assay [6] (at 50.0 µM).
With `CCC[CH2][Sn]1([CH2]CCC)[S]CC[N]1S(=O)(=O)c1ccc(C)cc1`, the growth inhibition was 79% (active) in assay [1] (setting [7]); 98% (active) in assay [1] (setting [8]); 91.8% (active) in assay [1] (at 50.0 µM); 85% (active) in assay [2] (setting [7]); 99% (active) in assay [2] (setting [8]); 94% (active) in assay [2] (at 50.0 µM). The growth inhibition was 77% (active) in assay [3] (setting [7]); 99% (active) in assay [3] (setting [8]); 92.6% (active) in assay [3] (at 50.0 µM); 62% in assay [4] (setting [7]); 97% (active) in assay [4] (setting [8]); 91.5% (active) in assay [4] (at 50.0 µM). Also, the growth inhibition is 88% (active) in assay [5] (setting [7]); 98% (active) in assay [5] (setting [8]); 92.3% (active) in assay [5] (at 50.0 µM); 88% (active) in assay [6] (setting [7]); 97% (active) in assay [6] (setting [8]); 92% (active) in assay [6] (at 50.0 µM).
